This passage reports composite z-score and z-score results from PubChem BioAssay.

Experiment [1] relates to PRMT1 (protein arginine N-methyltransferase 1). Put plainly: PRMT1 binders on small-molecule microarrays, primary screen, biochemical, small-molecule microarray, 635 nm fluorescence (AID 1088).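 Note: binding of Prmt1 protein to compounds spotted on small-molecule microarray slides.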 The settings on record: small-molecule microarray binding, higher = more signal.
Experiment [2] can be described thus: yeast growth modulation, basal conditions, primary screen, YJM789 clinical isolate, OD600, 24 h (AID 1089).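 Note: growth of clinical yeast isolate S. cerevisiae YJM 789 seeded 1000 cells per well; test concentration not given here.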 The settings on record: S. cerevisiae YJM789 growth, higher = more signal, called active from +8 up or from −8 down.
Experiment [3] in a line: fission yeast growth modulation, primary screen, strain 972, OD600, 24 h, no modulator (AID 1090).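 Note: basal condition with compound alone and no growth modifier present; test concentration not given here.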 The settings on record: S. pombe 972 growth, higher = more signal, called active from +8 up or from −8 down.
The nature of experiment [4]: S. cerevisiae growth modulation with rapamycin, primary screen, strain BY4716, OD600, 96 h (AID 1091). Note: test concentration not given here. Conditions: higher = more signal, called active from +8 up or from −8 down.
Experiment [5] concerns the target Torsin-1A-interacting protein 2 (Homo sapiens) (UniProt Q8NFQ8). Put plainly: LULL1 binders on small-molecule microarray, primary screen, cell lysate, human LULL1 lysate, 635/667 nm fluorescence (AID 1092).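 Note: probe is lysate of COS7 cells overexpressing human LULL1; score merges per-feature 667 nm fluorescence with signal-to-noise.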 The settings on record: hLULL1 lysate binding, 635 nm fluorescence, higher = more signal.
A short description of experiment [6]: E. coli growth modulation, two-sided OD650, primary screen, E. coli filamentation project, strain DRC41, 24 h (AID 1093).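 Note: MC1000 strain lacking acrAB efflux and sulA so SOS filamentation is blocked; test concentration not given here.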 The settings on record: OD650, 24 h, higher = more signal, called active from +8 up or from −8 down.
Experiment [7] can be described thus: small-molecule microarray binders of probe aLefty2, primary screen, biochemical, biotinylated probe, 635/667 nm fluorescence (AID 1094).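 Note: score merges spot fluorescence near 667 nm with spot signal-to-noise ratio.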 The settings on record: higher = more signal.
The test system of experiment [8] is Noggin (protein binding on small-molecule microarray). Put plainly: Noggin binders on small-molecule microarray, primary screen, biochemical, 635/667 nm fluorescence (AID 1095).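 Note: score merges 667 nm feature fluorescence with signal to noise over triplicate slides.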 The settings on record: 635 nm fluorescence, higher = more signal.
The target in experiment [9] is Neurogenic locus notch homolog protein 3 (Homo sapiens) (UniProt Q9UM47). Put plainly: NOTCH3 binders on small-molecule microarray, primary screen, biochemical, 635/667 nm fluorescence (AID 1096). The settings on record: NOTCH3 binding, 635 nm fluorescence, higher = more signal.
Experiment [10] is described as follows: small-molecule microarray binders of probe aEGFR, primary screen, biochemical, biotinylated probe, 635/667 nm fluorescence (AID 1097).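 Note: probe is a biotinylated anti-EGFR antibody binding compounds printed on slides; score combines fluorescence near 667 nm and signal to noise of each spot.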 Conditions: higher = more signal.

SMILES strings stand for the structures. Calls of active or inactive are those of the source.

Neurogenic locus notch homolog protein 3 (Homo sapiens), sequence (Q9UM47 whole entry, looked up): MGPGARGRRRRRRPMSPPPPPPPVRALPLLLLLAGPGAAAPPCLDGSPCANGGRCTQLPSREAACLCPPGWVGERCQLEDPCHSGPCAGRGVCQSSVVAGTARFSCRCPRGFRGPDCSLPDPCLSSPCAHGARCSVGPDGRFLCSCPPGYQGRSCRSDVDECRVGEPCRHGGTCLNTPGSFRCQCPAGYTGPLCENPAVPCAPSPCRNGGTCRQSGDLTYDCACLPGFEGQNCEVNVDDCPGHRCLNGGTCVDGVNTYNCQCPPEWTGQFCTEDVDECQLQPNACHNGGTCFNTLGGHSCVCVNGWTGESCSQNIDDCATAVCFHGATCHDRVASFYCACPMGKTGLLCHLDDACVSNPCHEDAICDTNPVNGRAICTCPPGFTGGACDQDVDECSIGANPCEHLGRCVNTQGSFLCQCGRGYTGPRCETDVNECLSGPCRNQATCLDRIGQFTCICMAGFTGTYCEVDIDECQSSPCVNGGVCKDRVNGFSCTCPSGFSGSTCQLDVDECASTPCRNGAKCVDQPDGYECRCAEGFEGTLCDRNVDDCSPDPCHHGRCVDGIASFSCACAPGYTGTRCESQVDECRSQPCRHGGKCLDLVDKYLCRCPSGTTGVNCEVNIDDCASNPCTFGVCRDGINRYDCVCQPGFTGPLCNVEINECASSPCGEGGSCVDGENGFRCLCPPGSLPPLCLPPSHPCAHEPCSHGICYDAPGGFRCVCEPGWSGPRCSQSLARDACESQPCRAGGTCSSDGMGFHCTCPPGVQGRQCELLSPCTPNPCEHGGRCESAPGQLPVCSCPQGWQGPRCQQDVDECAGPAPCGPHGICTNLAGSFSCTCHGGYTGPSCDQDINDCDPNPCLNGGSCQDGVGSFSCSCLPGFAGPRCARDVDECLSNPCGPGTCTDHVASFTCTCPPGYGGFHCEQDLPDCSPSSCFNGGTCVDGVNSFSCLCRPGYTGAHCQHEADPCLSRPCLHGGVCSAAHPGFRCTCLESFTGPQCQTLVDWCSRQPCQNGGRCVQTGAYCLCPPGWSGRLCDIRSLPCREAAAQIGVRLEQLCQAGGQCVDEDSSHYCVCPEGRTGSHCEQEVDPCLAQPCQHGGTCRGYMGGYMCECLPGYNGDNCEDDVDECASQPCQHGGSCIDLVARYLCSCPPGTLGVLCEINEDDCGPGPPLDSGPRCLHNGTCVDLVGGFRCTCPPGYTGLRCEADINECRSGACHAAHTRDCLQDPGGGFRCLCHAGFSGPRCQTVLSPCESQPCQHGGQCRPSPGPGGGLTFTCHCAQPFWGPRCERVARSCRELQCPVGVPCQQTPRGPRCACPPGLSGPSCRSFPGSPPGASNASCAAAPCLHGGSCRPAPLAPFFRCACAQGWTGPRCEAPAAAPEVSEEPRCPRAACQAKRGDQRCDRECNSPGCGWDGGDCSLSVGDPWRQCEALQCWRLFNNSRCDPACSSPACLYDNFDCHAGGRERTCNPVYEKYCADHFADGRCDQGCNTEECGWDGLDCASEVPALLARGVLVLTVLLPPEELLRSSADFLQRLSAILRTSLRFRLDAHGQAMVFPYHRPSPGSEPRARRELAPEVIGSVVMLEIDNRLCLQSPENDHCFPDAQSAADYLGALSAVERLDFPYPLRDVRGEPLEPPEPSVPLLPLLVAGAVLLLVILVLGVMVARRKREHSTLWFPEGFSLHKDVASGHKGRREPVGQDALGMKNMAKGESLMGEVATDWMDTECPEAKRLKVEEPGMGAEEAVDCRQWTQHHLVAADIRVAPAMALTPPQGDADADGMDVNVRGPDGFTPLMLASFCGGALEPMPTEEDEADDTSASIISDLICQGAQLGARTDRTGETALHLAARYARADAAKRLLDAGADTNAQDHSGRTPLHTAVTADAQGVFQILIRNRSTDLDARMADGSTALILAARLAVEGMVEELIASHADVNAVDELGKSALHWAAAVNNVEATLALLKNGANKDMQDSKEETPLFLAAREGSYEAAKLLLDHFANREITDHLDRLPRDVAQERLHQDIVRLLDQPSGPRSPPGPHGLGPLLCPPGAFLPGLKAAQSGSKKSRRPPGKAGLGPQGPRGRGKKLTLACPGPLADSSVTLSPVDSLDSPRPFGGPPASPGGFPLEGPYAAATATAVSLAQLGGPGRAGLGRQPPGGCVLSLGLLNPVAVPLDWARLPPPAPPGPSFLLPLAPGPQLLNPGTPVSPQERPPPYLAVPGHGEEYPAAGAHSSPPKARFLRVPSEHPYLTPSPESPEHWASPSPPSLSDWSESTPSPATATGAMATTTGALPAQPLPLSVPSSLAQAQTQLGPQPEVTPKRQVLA
Torsin-1A-interacting protein 2 (Homo sapiens), sequence (Q8NFQ8 whole entry, looked up): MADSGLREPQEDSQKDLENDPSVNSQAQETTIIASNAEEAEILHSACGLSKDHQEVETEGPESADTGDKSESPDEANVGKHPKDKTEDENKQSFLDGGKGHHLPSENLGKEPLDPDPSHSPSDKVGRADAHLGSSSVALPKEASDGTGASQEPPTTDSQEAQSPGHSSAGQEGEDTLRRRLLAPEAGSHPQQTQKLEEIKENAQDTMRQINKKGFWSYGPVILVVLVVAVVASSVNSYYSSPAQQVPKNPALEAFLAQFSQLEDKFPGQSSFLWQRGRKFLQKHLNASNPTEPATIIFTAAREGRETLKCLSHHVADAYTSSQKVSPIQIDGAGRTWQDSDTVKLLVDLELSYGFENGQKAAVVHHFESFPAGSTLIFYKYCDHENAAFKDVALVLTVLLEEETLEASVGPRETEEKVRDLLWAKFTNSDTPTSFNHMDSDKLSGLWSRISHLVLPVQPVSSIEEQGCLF

In the case of `O=C1OCCC=C[C@H]2OC34C=CCN(c5ccc6ccccc6c5)C(=O)[C@H]3N(CCO)C(=O)[C@@H]4C12` (stereo not given in full), the composite z-score in [1] is -0.3; in [5], -0.686; in experiment [7] it was -0.314; in experiment [8], -0.251; in experiment [9], 0.301; in experiment [10], -0.0353. Further, the z-score was -0.735 (inactive) in experiment [2], -0.737 (inactive) in [3], -0.171 (inactive) in experiment [4] and -0.021 (inactive) in experiment [6].
On to `C=C(COC)/C(=C/C[C@@H](OC(C)=O)c1ccccc1OCCO)c1cnc2ccccc2c1`, for which the composite z-score was 1.56 in experiment [1]; 0.895 in experiment [5]; -0.154 in [7]; 1.64 in experiment [8]; 1.09 in experiment [9]; -0.0828 in [10]. The z-score was 0.27 (inactive) in experiment [2], -0.614 (inactive) in experiment [3], -0.112 (inactive) in experiment [4] and 0.359 (inactive) in [6].
For the compound `CCN(CC)c1ccc(N2CC=CC34O[C@@H]5C=CCCOC(=O)C5[C@H]3C(=O)N(C(C)CO)[C@@H]4C2=O)cc1` (stereo not given in full), the composite z-score in [1] is 1.05; in experiment [5], 2.11; in experiment [7], 0.0815; in [8] it was 0.524; in experiment [9], 0.61; in [10], -0.0702. Besides, the z-score in experiment [2] was -1.01 (inactive); in experiment [3] it was -1.6 (inactive); in experiment [4], -0.399 (inactive); in experiment [6], -0.42 (inactive).
Consider `COC(=O)[C@@]1(Cc2ccccc2)[C@H]2c3cc(C(=O)N(C)C)n(CCSC(=N)N)c3C[C@H]2CN1C(=O)c1ccccc1`, for which the composite z-score in experiment [1] was 0.265; in experiment [5], 2.05; in experiment [7], 0.169; in experiment [8], -0.699; in experiment [9], -0.0995; in experiment [10], -0.112. The z-score was 0.485 (inactive) in [2], 1.12 (inactive) in [3], 0.102 (inactive) in [4] and -0.0906 (inactive) in experiment [6].
For `[N-]=[N+]=Nc1ccccc1C[C@@]1(C(=O)NCC(O)CO)N=C(c2ccc(OCCCO)cc2)O[C@@H]1c1ccccc1` (stereo not given in full), the composite z-score in experiment [1] was 0.376; in [5], 2.81; in experiment [7], -0.0021; in experiment [8], -0.264; in experiment [9], -0.405; in experiment [10], -0.151. The z-score in [2] is -0.558 (inactive); in [3], -1.09 (inactive); in experiment [4] it was -1.31 (inactive); in experiment [6], 0.883 (inactive).
Regarding `C=CCC(OC(C)=O)[C@@H]1[C@@H](N(Cc2cccc3ccccc23)C(=O)Cc2ccc(OC)cc2)c2cc(OCCCO)ccc2N1C(=O)c1ccc2ccccc2c1` (stereo not given in full), the composite z-score in experiment [1] was 1.14; in [5], 1.06; in experiment [7], -0.0042; in experiment [8], 0.115; in experiment [9], 0.373; in [10] it was -0.0967. In addition, the z-score in experiment [2] was -1.12 (inactive); in experiment [3], 0.098 (inactive); in experiment [4] it was -1.35 (inactive); in experiment [6], 1.1 (inactive).
As for `CCCC[C@H]1OB(O)C[C@H]2C1=C(COc1ccccc1)C[C@H]1C(=O)C=CC(=O)[C@H]12`, the composite z-score was 1.07 in [1]; 0.258 in experiment [5]; -0.377 in experiment [7]; 0.592 in experiment [8]; 1.03 in [9]; -0.0007 in experiment [10]. Moreover, the z-score in experiment [2] was 0.426 (inactive); in experiment [3] it was -3.31 (inactive); in experiment [4] it was -0.241 (inactive); in experiment [6], 1.78 (inactive).
With `COCCCNC(=O)[C@@]1(Sc2ccc(C)cc2)CC(=O)N(Cc2ccccc2C(F)(F)F)[C@@H]1c1ccc(CO)cc1I`, the composite z-score in experiment [1] was 0.242; in experiment [5], 1.08; in experiment [7] it was 0.0245; in experiment [8], -2.51; in experiment [9] it was -1.4; in [10], -0.203. In addition, the z-score in [2] is -0.394 (inactive); in experiment [3] it was -1.05 (inactive); in experiment [4], 0.461 (inactive); in experiment [6], 0.217 (inactive).
Consider `COc1ccc([Si](C)(C)[C@@H]2[C@@H](CC(=O)N3CCC[C@H]3CO)O[C@]3(C(=O)N(Cc4cccc(N5CCCCC5=O)c4)c4ccccc43)[C@H]2C)cc1`, for which the composite z-score is 1.57 in experiment [1]; 1.89 in experiment [5]; -0.183 in experiment [7]; 0.894 in [8]; 0.625 in [9]; -0.0828 in experiment [10]. The z-score was -0.965 (inactive) in experiment [2], -0.388 (inactive) in [3], 0.1 (inactive) in experiment [4] and 0.807 (inactive) in experiment [6].
For `CCOC(=O)C1=C[C@@H](C(C)(C)C)N(S(=O)(=O)c2ccc(C)cc2)[C@H]1c1ccc(C#N)cc1`, the composite z-score worked out at 1.56 in [1]; 2.88 in experiment [5]; 0.419 in experiment [7]; 0.198 in experiment [8]; 1.01 in experiment [9]; 0.126 in [10]. Further, the z-score in experiment [2] is 0.3 (inactive); in experiment [3], 2.17 (inactive); in experiment [4], 1.75 (inactive); in experiment [6], 0.0374 (inactive).
In the case of `C=C(CCCC)C(=O)CC[C@@H](OC(=O)c1ccccc1-c1ccccc1C(=O)O)c1ccccc1OCCO`, the composite z-score in experiment [1] was 1.23; in experiment [5], -0.583; in experiment [7], -0.146; in [8] it was 1.2; in experiment [9], 0.48; in experiment [10] it was -0.178. Further, the z-score in experiment [2] was -0.576 (inactive); in [3] it was -1.19 (inactive); in experiment [4] it was -1.61 (inactive); in experiment [6], 0.306 (inactive).
Turning to `CC(C)c1nc2cc(Br)ccc2c(=O)o1`, the composite z-score is -0.0152 in [1]; 2.97 in experiment [5]; -0.0823 in experiment [7]; 0.0534 in [8]; 0.567 in experiment [9]; -0.0535 in [10]. Moreover, the z-score in experiment [2] is -0.0363 (inactive); in experiment [3], 0.347 (inactive); in experiment [4], -0.26 (inactive); in experiment [6], 0.501 (inactive).
As for `CC(C)C[C@@H]1NC(=O)[C@@H]2C[C@H](C(=O)NCCCCCCNC(=O)CS)[C@H](c3cccc(OCCO)c3)N2C1=O`, the composite z-score in experiment [1] is 1.54; in [5], 2.84; in [7] it was -0.0124; in [8], 1.66; in experiment [9], 1.02; in [10] it was 0.0618. The z-score in [2] is 0.509 (inactive); in experiment [3] it was 0.679 (inactive); in [4], 1.52 (inactive); in experiment [6], -0.616 (inactive).
On to `CCCC=C(CCC)[C@@H](NC(=O)OCC(C)C)c1ccc(C(=O)OC)cc1`, for which the composite z-score was 0.586 in experiment [1]; 0.893 in experiment [5]; 0.0506 in [7]; 0.421 in experiment [8]; 0.621 in experiment [9]; -0.123 in experiment [10]. In addition, the z-score in experiment [2] was -0.245 (inactive); in experiment [3], 0.354 (inactive); in experiment [4], -0.894 (inactive); in [6], 0.0664 (inactive).
Turning to `COC(=O)[C@@]1(Cc2ccc(F)cc2)[C@H]2c3cc(C(=O)N4CCCC4)n(CCc4ccccn4)c3C[C@H]2CN1C(=O)c1ccccc1`, the composite z-score in experiment [1] is -0.63; in experiment [5], 2.89; in experiment [7] it was 0.181; in experiment [8] it was -0.701; in [9], 0.572; in experiment [10], -0.164. Besides, the z-score in [2] was -0.0526 (inactive); in experiment [3], 0.804 (inactive); in experiment [4] it was 0.414 (inactive); in [6], -0.223 (inactive).
